Screens (PubChem)
An excerpt weighted towards active compounds, which were near 22% of everything screened.
CYP2C9 act = activators of human CYP2C9 | actives 1.4% (n = 96,000) | recombinant CYP2C9, luciferin-H conversion, luminescence; active compounds read high; factor 1 = untreated enzyme, 0 = blocked | activation factor at 5 µM;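 active = activation factor of 2 or more for CYP2C9 at a 5 µM dose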;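 also: 0 = sulfaphenazole-blocked wells and 1 = vehicle-only wells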
CYP2C19 inhib = human CYP2C19 inhibition; P33261; CYP2C19 Supersomes, luciferin-H EGE luminescence, 30 min; inhibition, % at 5 µM; actives 21% (n = 96,000);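 active = CYP2C19 inhibition above a set limit at 5 µM in the primary screen, cut at about 50% in these data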;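 also: plate controls were negative control wells for no effect and 2.5 mM tranylcypromine positive control for full effect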
Measles CPE = protection of cells from measles virus | Measles virus-infected cells, CPE protection, absorbance | AID 841 | actives 1.5% (n = 140,000) | protection (pct of control), % at 4 µM; in the data active = protection mostly above about 24%, no sharp cut-off; inactive = mostly below about 26%
CYP2C19 activ = activators of human cytochrome P450 2C19; activation factor at 5 µM; 96,000 tested, under 10 active; recombinant CYP2C19, luciferin-H EGE luminescence; active compounds read high; 0 = fully inhibited enzyme, 1 = untreated enzyme; P33261;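 active = activation factor of at least 2 at 5 µM in the primary screen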;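 also: 0 = wells with 2.5 mM tranylcypromine and 1 = vehicle-only wells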
CYP2C9 inhib = blocks human cytochrome P450 2C9; P11712; CYP2C9 Supersomes, luciferin-H conversion, luminescence; inhibition, % at 5 µM; actives 20% (n = 96,000);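 active = blocking of liver enzyme CYP2C9 beyond about 50% at 5 µM, limit read from the data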
Active calls of the source: *.

SMILES	CYP2C9 act	CYP2C19 inhib	Measles CPE	CYP2C19 activ	CYP2C9 inhib
NC(=O)C1CCN(C(=O)CSc2nc3c(c(-c4ccccc4)n2)CCCC3)CC1	0.3	14	4	0.9	73*
COC(=O)c1ccc(-n2nnnc2SCC(=O)N2CCCCC2)cc1	0.4	26	8	0.7	55*
Oc1ccccc1C1Nc2cccc3cccc(c23)N1	1	41	3	0.6	0
COc1ccc(CNC(=S)Nc2cc(C)cc(C)c2)cc1	2*	5	20	0.9	-98
O=C(O)C1CCCCC1C(=O)NCCc1ccncc1 (centres undefined)	0.3	46	31	0.5	67*
